Source: PubChem
ssDAF-12 act: activates DAF-12 receptor from parasite S. stercoralis; 370,000 tested, 1% active; HEK293 ssDAF-12/GRIP1 lit1-tk-luc reporter, luminescence; % of 3 µM dafachronic acid response; activation, % at 6.8 µM;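 active = activation above the mean over all tested compounds plus 3 SD, cut at about 0.9% in these data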;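 also: 0% = DMSO-only wells and 100% = 3 µM delta7-dafachronic acid wells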
hcDAF-12 act: H. contortus DAF-12 activation, primary screen. AID 652067. activation, % at 6.8 µM. HEK293 hcDAF-12 lit1-tk-luc reporter, luminescence; 0% DMSO, 100% Δ7-dafachronic acid. 370,000 tested, 1.4% active;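 active = activation above the mean of all tested compounds plus 3 SD, cut at about 5.5% in these data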;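 also: 100% = response to 3 µM Δ7-dafachronic acid high control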
APP 5'UTR act: activates APP 5'UTR luciferase reporter; 190,000 tested, 1% active; activation, % at 2 µM; AID 1276; SH-SY5Y APP 5'UTR luciferase reporter, luminescence; zero percent = DMSO vehicle wells;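 active = activation above a set limit, based on mean plus 3 SD of controls, cut at about 140% in these data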
hgDAF12 agonist: hgDAF-12 agonism, primary luciferase screen; HEK293 GAL4-hgDAF12 UAS-luciferase reporter, agonist luminescence; normalized to butyrate control; activation, % at 6.8 µM; 370,000 tested, 1.8% active; AID 687014;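 active = activation above a cutoff set at the mean of all screened compounds plus 3 SD, cut at about 10% in these data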;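 also: 0% = DMSO wells and 100% = sodium butyrate wells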
NF-kB expr up: compounds increasing NF-kB expression in human neuronal cells; NF-kB reporter expression; stronger effect = higher value; fold change at 12.5 µM; 190,000 tested, 1.6% active; AID 1239; in the data active = fold change above about 3.3
* marks the source's active call; other numbers are inactive results; . = no result given. Only some compounds are listed: those with a hit (about 3.4% of all), similar ones and a draw of the others.

SMILES | ssDAF-12 act | hcDAF-12 act | APP 5'UTR act | hgDAF12 agonist | NF-kB expr up
Cc1ccc(SCc2cn3cccnc3n2)cc1 | -1 | 1 | 36 | 5 | 1.4
Cc1cnc(NC(=O)c2ccc3ncsc3c2)s1 | 0 | 5 | . | 13* | .
COC(=O)[C@]12C[C@H](CC(=O)NCCCN3CCCC3=O)C(=O)N(Cc3ccc(Cl)cc3Cl)C1=C[C@H](C1CCCC1)O[C@@H]2C | -2 | -1 | . | -3 | .
CCN1CCN(c2ccc(NC(=O)c3ccc4c(c3)OCCO4)cc2C)CC1 | 0 | 4 | . | 11* | .
COc1ccc(OCC(=O)Nc2c(Cl)ccc3nsnc23)cc1 | -1 | 6.2* | . | 0 | .
COc1cccc(NC(=S)N(CCN(C)C)Cc2cccs2)c1 | -1 | 0 | 5 | 2 | 5.8*
CC(NC(=O)C12CC3CC(CC(C3)C1)C2)C(=O)NN=Cc1ccc([N+](=O)[O-])o1 (centres undefined) | 1.6* | 1 | . | -7 | .
O=C(NC1CCc2ccccc21)c1cc(-c2ccc(Cl)cc2)nc2ccccc12 (centres undefined) | -1 | 1 | . | 2 | .
COc1ccc2nc(-c3ccccn3)[nH]c2c1 | 0 | 5 | . | 12* | .
Cc1ccc(Cc2c(-c3ccccc3)nc3cc(C)ccn23)cc1 | 1.3* | 4 | . | 11* | .
O=C(CNS(=O)(=O)c1ccc(F)cc1)N1CCN(c2ccccn2)CC1 | -1 | 1 | . | 0 | .
COc1ccc(CNC(=O)CN(c2cccc(OC)c2)S(C)(=O)=O)cc1 | -1 | 2 | -14 | -1 | 1.1
O=C(Nc1cccc(F)c1)OC1CC2CC1[C@H]1CCCCN1[C@H]2Cc1ccccc1 (some centres undefined) | -1 | 0 | . | -2 | .
CCc1ccc(C(=O)NC(=S)Nc2ccc3c(c2)OCCO3)cc1 | 0 | 3 | 136* | 12* | 5.4*
O=C(CSc1nnc(-c2ccccc2)n1-c1ccc(Cl)cc1)c1ccc(F)cc1 | -2 | -2 | . | -1 | .
Cc1cc2ncc(-c3ccc(Cl)cc3)cn2n1 | -1 | 2 | 188* | 11* | 4.9*
c1csc(CNc2ncnc3ccc(-c4ccc5c(c4)OCO5)cc23)n1 | -1 | 2 | . | 1 | .
CC(=O)CC[C@@H]1CC[C@]2(CCCN(S(C)(=O)=O)C2)O1 | -1 | 1 | . | 1 | .
CN(Cc1ccccc1)C(=O)OCc1cn(Cc2ccc(Cl)cc2)nn1 | -1 | -2 | . | 0 | .
COc1cc(C=O)ccc1OCc1ccc(Cl)nc1 | -1 | 0 | 63 | 11* | .
Cn1cccc1C1Nc2ccccc2NC2=C1C(=O)CC(C)(C)C2 (centres undefined) | -1 | 2 | 139* | 1 | 0.83
O=C(CSc1nnc(-c2ccccc2)n1-c1ccc(Cl)cc1)Nc1ccc2cn[nH]c2c1 | -2 | -2 | . | -1 | .
Cc1cccc(Nc2nc(-c3ccc4c(c3)OCCO4)cs2)c1 | 0 | 5.8* | 161* | 13* | 1.4
C[C@H](NC(=O)c1cc2cc(Cl)ccc2n1C)C(=O)N1CCC(C(=O)O)CC1 | -1 | -1 | . | -4 | .
CC(=O)NNc1nc(-c2ccc(NC(C)=O)cc2)cs1 | -1 | 1 | 14 | 0 | 0.9
SMILES | ssDAF-12 act | hcDAF-12 act | APP 5'UTR act | hgDAF12 agonist | NF-kB expr up
C=CCNc1nc(NCc2ccc(NC(C)=O)cc2)c2sc(-c3ccccc3)cc2n1 | 2.0* | 1 | . | 12* | .
CC(C)CC(CCOCCO)NC(=O)OCc1ccccc1[N+](=O)[O-] (centres undefined) | -1 | 0 | . | 1 | .
COC(=O)CCC(=O)c1oc2ccc(Br)cc2c1N | 0 | 1 | 5 | 11* | 1.2
COC(=O)c1ccc(Sc2nnnn2-c2ccccc2)c([N+](=O)[O-])c1 | -1 | -2 | 2 | -1 | 4*
CSc1ccccc1NC(=O)CN(C)Cc1c(O)ccc2ccccc12 | -1 | 6.2* | . | -3 | .
CC1CCN(C(=O)COC(=O)c2ccc3c(c2)OCO3)CC1 | -1 | 2 | 64 | 12* | 0.93
COc1ccc2c(=O)c(Oc3ccc(C(=O)O)cc3)c(C(F)(F)F)oc2c1 | 0.9* | 3 | 92 | 10 | 1.6
Cc1ccc2nc(-c3ccc(C#N)cc3)c(Cc3ccccc3)n2c1 | -1 | 3 | . | 11* | .
COc1cccc2cc3c(nc12)C[C@@H]1CCCC(=O)N2CCC[C@@]12C3 | -1 | -2 | . | 0 | .
COc1cccc(/C=C2\CCC(C3CCCC3)C2=O)c1OC (centres undefined) | -1 | 4 | . | 13* | .
O=C(Oc1ccccc1)N1CCCCC1 | -1 | 0 | . | 5 | .
COC(=O)[C@]12C[C@H](CC(=O)NCCC(C)C)C(=O)N(Cc3ccccc3)C1=C[C@H](COCc1ccccc1)O[C@@H]2C | -1 | -1 | . | 2 | .
Cc1ccc(NC(=O)c2ccc(OCC3CCCO3)cc2)nc1 (centres undefined) | 0 | 3 | . | 12* | .
C=CCN1[C@H](Cc2ccccc2)COc2cccc(N3CCSCC3)c2S1(=O)=O | -1 | 0 | . | -2 | .
CC(=O)N1CCc2c1cccc2S(=O)(=O)NC(CC(C)C)C(=O)Nc1ccc(F)cc1Cl (centres undefined) | -1 | 1 | . | 0 | .
COc1ccc(CC(=O)Nc2sccc2C#N)cc1S(=O)(=O)N1CCOCC1 | 0 | 6.0* | . | 7 | .
CC(=O)c1ccc(OCc2cc(C(=O)N(C)Cc3ccccn3)no2)cc1 | 1.0* | 4 | . | 9 | .
CCN(CC)c1ccc(C(=O)NNC(=O)c2cccn2C)cc1 | 1 | 2 | . | 11* | .
CC(CCN1CCC(C(O)(c2ccccc2)c2ccccc2)CC1)Oc1ccc(C#N)cc1F (centres undefined) | -1 | 6.0* | . | -3 | .
O=C(CCC1CCCC1)NCc1cccs1 | -1 | 0 | 5 | 2 | 1.4
O=C(Nc1cccc(Cl)c1)OC1CCC12CCC(c1ccccc1)CC2 (centres undefined) | -2 | 1 | . | -1 | .
CN(CCO)C1CN(Cc2cn(Cc3ccccc3C(F)(F)F)nn2)S(=O)(=O)C1 (centres undefined) | -1 | -3 | . | 2 | .
O=C(CC1(O)C(=O)N(C/C=C/c2ccccc2)c2ccccc21)c1ccccn1 (centres undefined) | -2 | -2 | -57 | 1 | 3.8*
O=C(Nc1ccccc1)Nc1cccn(Cc2c(F)cccc2Cl)c1=O | -2 | -1 | 54 | 11* | 2.2
CSc1ccc(C(c2c(C(=O)O)[nH]c3ccccc23)c2c(C(=O)O)[nH]c3ccccc23)cc1 | -1 | 5.6* | . | 0 | .
Cn1c(SCc2ccccc2)nnc1-c1ccc(O)cc1 | 0.9* | 1 | . | 7 | .
CCC[C@H]1[C@@H](NC(=O)/C=C/c2ccccc2)CC[C@@]23CCCN2C(=O)CCC[C@@H]13 | -2 | -3 | . | 0 | .
CCCC(=O)N1CCC[C@]2(CC[C@H](CCC(C)=O)O2)C1 | -1 | 4 | . | -2 | .
CCOC(=O)c1ccc2nc(C)c(C)nc2c1 | -1 | 5.6* | . | 4 | .
O=C(Cc1ccccc1)NCc1ccccn1 | -1 | -1 | 12 | 0 | 1.1
